Reference: PubChem BioAssay AID1159580 (chemical genetic matrix, 2015)
Values joined by “and” are separate entries in the source; they are usually repeats but may differ in a detail not shown here. Equal entries are not always repeated. Hit rate of the full screen: of about 5,500 compounds, about 2,000 (36%) were called active. Not shown: some 18% with an inconclusive outcome. Rule as the data show it: active = normalized growth mostly below about 0.91 (no sharp cut-off); inconclusive = no clear call, values can overlap the other calls; inactive = mostly above about 0.92. Some of the results follow.

Assay: chemical genetic growth profiling, strain panel (AID 1159580);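 also: tested at 20 µM; growth read once vehicle control cultures reached saturation at 30 °C; 1 = growth at the plate median or of vehicle wells; lower values mean less growth of the strain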
Settings: S. cerevisiae deletion strains, growth OD

Measured: normalized growth

COC(=O)C1=CO[C@@H](O[C@@H]2O[C@H](CO)[C@@H](O)[C@H](O)[C@H]2O)[C@@H]2[C@@H](C)[C@@H](O)C[C@H]12
inactive: locus YAL013W, strain DEP1, hits give low values 1 | locus YAL021C, strain ccr4, hits give low values 0.973 | locus YAL026C, strain drs2, hits give low values 1.01 | locus YAL030W, strain snc1, hits give low values 0.996 | locus YBL061C, strain skt5, hits give low values 0.999 | locus YBR009C, strain hhf1, hits give low values 0.998 | locus YBR021W, strain FUR4, hits give low values 1.02 | locus YBR023C, strain chs3, hits give low values 0.994 | locus YBR171W, strain sec66, hits give low values 1 | locus YBR229C, strain ROT2, hits give low values 1.01 | locus YBR231C, strain swc5, hits give low values 1.01 | locus YBR279W, strain paf1, hits give low values 0.989 | locus YCL011C, strain gbp2, hits give low values 0.997 | locus YCL016C, strain dcc1, hits give low values 0.979 | locus YCL029C, strain bik1, hits give low values 0.989 | locus YCL061C, strain MRC1, hits give low values 0.973 | locus YCL069W, strain vba3, hits give low values 0.999 | locus YCR088W, strain abp1, hits give low values 0.998 | locus YDL005C, strain med2, hits give low values 0.989 | locus YDL035C, strain GPR1, hits give low values 1.02 | locus YDL040C, strain nat1, hits give low values 1 | locus YDL074C, strain BRE1, hits give low values 1 | locus YDL101C, strain DUN1, hits give low values 0.996 | locus YDL134C, strain PPH21, hits give low values 1.08 | locus YDL185W, strain tfp1, hits give low values 0.967 | locus YDL192W, strain arf1, hits give low values 1 | locus YDR001C, strain nth1, hits give low values 1 | locus YDR069C, strain doa4, hits give low values 0.998 | locus YDR101C, strain arx1, hits give low values 0.977 | locus YDR137W, strain rgp1, hits give low values 1 | locus YDR150W, strain NUM1, hits give low values 0.993 | locus YDR159W, strain sac3, hits give low values 0.998 | locus YDR162C, strain NBP2, hits give low values 1.01 | locus YDR195W, strain ref2 0.989 | locus YDR297W, strain sur2, hits give low values 0.996 | locus YDR318W, strain mcm21, hits give low values 1.01 | locus YDR334W, strain swr1, hits give low values 1.01 | locus YDR335W, strain msn5, hits give low values 0.995 | locus YDR388W, hits give low values 0.995 | locus YDR392W, strain spt3, hits give low values 0.891 | locus YDR502C, strain sam2, hits give low values 1.01 | locus YEL003W, strain gim4, hits give low values 1.02 | locus YEL037C, strain rad23, hits give low values 1.01 | locus YEL061C, strain CIN8 (second series), hits give low values 1 | locus YEL061C, strain CIN8, hits give low values 1.01 | locus YER015W, strain faa2, hits give low values 0.995 | locus YER016W, strain bim1, hits give low values 0.999 | locus YER110C, hits give low values 0.976 | locus YER111C, strain swi4, hits give low values 0.991 | locus YER155C, strain BEM2 (second series), hits give low values 0.986 | locus YER155C, strain BEM2, hits give low values 0.997 | locus YER167W, strain BCK2, hits give low values 1 | locus YFR010W, strain ubp6, hits give low values 1 | locus YGL078C, strain dbp3, hits give low values 0.989 | locus YGL086W, strain mad1, hits give low values 0.943 | locus YGL167C, strain pmr1, hits give low values 1.01 | locus YGL173C, strain kem1, hits give low values 1.02 | locus YGL227W, strain vid30, hits give low values 0.994 | locus YGL240W, strain doc1, hits give low values 0.987 | locus YGL248W, strain PDE1, hits give low values 1.02 | locus YGL253W, strain hxk2, hits give low values 1.01 | locus YGR078C, strain PAC10, hits give low values 1 | locus YGR135W, strain pre9, hits give low values 1 | locus YGR229C, strain SMI1, hits give low values 1.03 | locus YGR252W, strain gcn5, hits give low values 1.14 | locus YHR013C, strain ard1, hits give low values 1.03 | locus YHR027C, strain rpn1, hits give low values 1 | locus YHR030C, strain SLT2, hits give low values 0.992 and 1.04 | locus YHR079C, strain IRE1 (second series), hits give low values 0.979 | locus YHR079C, strain IRE1, hits give low values 1.06 | locus YHR094C, strain hxt1, hits give low values 0.998 | locus YHR129C, strain ARP1, hits give low values 1 | locus YHR142W, strain chs7, hits give low values 1 | locus YHR200W, strain rpn10, hits give low values 0.979 | locus YIL066C, strain RNR3, hits give low values 1.01 | locus YIL073C, strain SPO22, hits give low values 0.986 | locus YIL125W, strain kgd1, hits give low values 0.985 | locus YIR030C, strain dcg1, hits give low values 0.996 | locus YJL092W, strain hpr5, hits give low values 1 | locus YJL095W, strain BCK1 (second series), hits give low values 1 | locus YJL095W, strain BCK1, hits give low values 1.04 and 1 | locus YJL115W, strain asf1, hits give low values 0.999 | locus YJL129C, strain trk1, hits give low values 0.986 | locus YJL134W, strain LCB3, hits give low values 1 | locus YJL154C, strain vps35, hits give low values 1.01 | locus YJL164C, strain tpk1, hits give low values 1 | locus YJL166W, strain qcr8, hits give low values 0.972 | locus YJL168C, strain set2, hits give low values 0.978 | locus YJL187C, strain SWE1 (second series), hits give low values 1 | locus YJL187C, strain SWE1, hits give low values 1 | locus YJR043C, strain POL32, hits give low values 1.01 | locus YJR066W, strain TOR1, hits give low values 1.01 | locus YJR075W, strain HOC1, hits give low values 0.995 | locus YKL009W, strain mrt4, hits give low values 1.01 | locus YKL068W, hits give low values 0.987 | locus YKL085W, strain MDH1 (second series), hits give low values 0.978 | locus YKL085W, strain MDH1, hits give low values 0.978 | locus YKL160W, strain elf1, hits give low values 0.961 | locus YKL190W, strain CNB1, hits give low values 1 | locus YKR001C, strain vps1, hits give low values 0.999 | locus YKR026C, strain gcn3, hits give low values 0.997 | locus YKR091W, strain srl3, hits give low values 0.992 | locus YLL001W, strain dnm1, hits give low values 0.973 | locus YLL026W, hits give low values 1 | locus YLL041C, strain sdh2, hits give low values 0.994 | locus YLR027C, strain aat2, hits give low values 0.994 | locus YLR039C, strain RIC1, hits give low values 1.05 | locus YLR058C, strain SHM2, hits give low values 1.01 | locus YLR102C, strain apc9, hits give low values 0.984 | locus YLR113W, strain HOG1, hits give low values 0.991 | locus YLR221C, strain rsa3, hits give low values 0.971 | locus YLR258W, strain gsy2, hits give low values 0.981 | locus YLR262C, strain YPT6 (second series), hits give low values 0.985 | locus YLR262C, strain YPT6, hits give low values 1.08 | locus YLR268W, strain sec22, hits give low values 0.968 | locus YLR320W, strain mms22, hits give low values 0.964 | locus YLR330W, strain CHS5, hits give low values 0.984 | locus YLR342W, strain FKS1 (second series), hits give low values 1.04 | locus YLR342W, strain FKS1, hits give low values 0.995 | locus YLR357W, strain rsc2, hits give low values 0.986 | locus YLR370C, strain arc18, hits give low values 0.992 | locus YLR371W, strain rom2, hits give low values 0.973 | locus YLR384C, strain iki3, hits give low values 1 | locus YLR418C, strain cdc73, hits give low values 1.04 | locus YML016C, strain PPZ1, hits give low values 0.997 | locus YML032C, strain rad52, hits give low values 1.03 | locus YML120C, strain ndi1, hits give low values 0.99 | locus YML124C, strain tub3, hits give low values 0.988 | locus YMR058W, strain fet3, hits give low values 1 | locus YMR078C, strain ctf18, hits give low values 0.954 | locus YMR125W, strain sto1, hits give low values 0.97 | locus YMR129W, hits give low values 1.01 | locus YMR205C, strain PFK2, hits give low values 0.952 | locus YMR223W, strain ubp8, hits give low values 1.01 | locus YMR231W, strain pep5, hits give low values 1 | locus YMR263W, strain SAP30, hits give low values 0.996 | locus YMR307W, strain GAS1, hits give low values 1.18 | locus YNL067W, strain RPL9B, hits give low values 1 | locus YNL071W, strain lat1, hits give low values 1 | locus YNL183C, strain NPR1, hits give low values 1 | locus YNL209W, strain ssb2, hits give low values 1 | locus YNL233W, strain BNI4, hits give low values 1 | locus YNL248C, strain rpa49, hits give low values 0.982 | locus YNL250W, strain rad50, hits give low values 0.939 | locus YNL271C, strain bni1, hits give low values 0.989 | locus YNL298W, strain CLA4, hits give low values 1 | locus YNL307C, strain MCK1, hits give low values 0.979 | locus YNL322C, strain KRE1 (second series), hits give low values 0.989 | locus YNR049C, strain mso1, hits give low values 0.997 | locus YNR052C, strain pop2, hits give low values 0.997 | locus YOL012C, strain htz1 1.13 | locus YOL147C, strain pex11, hits give low values 0.988 | locus YOR001W, strain rrp6, hits give low values 1 | locus YOR061W, strain CKA2, hits give low values 1.01 | locus YOR069W, strain VPS5, hits give low values 0.995 | locus YOR070C, strain gyp1, hits give low values 0.999 | locus YOR080W, strain dia2, hits give low values 0.997 | locus YOR083W, strain WHI5, hits give low values 0.958 | locus YOR106W, strain vam3, hits give low values 0.989 | locus YOR136W, strain idh2, hits give low values 0.991 | locus YOR144C, strain elg1, hits give low values 0.993 | locus YOR184W, strain ser1, hits give low values 1 | locus YOR231W, strain MKK1, hits give low values 1.03 | locus YOR265W, strain rbl2, hits give low values 0.999 | locus YOR270C, strain vph1, hits give low values 1.02 | locus YOR290C, strain snf2, hits give low values 0.98 | locus YOR316C, strain cot1, hits give low values 0.996 | locus YPL051W, strain arl3, hits give low values 0.977 | locus YPL055C, strain LGE1, hits give low values 1.01 | locus YPL078C, strain atp4, hits give low values 0.965 | locus YPL106C, strain sse1, hits give low values 0.948 | locus YPL240C, strain hsp82, hits give low values 0.996 | locus YPL256C, strain CLN2, hits give low values 1.05 | locus YPR119W, strain clb2, hits give low values 0.981 | locus YPR141C, strain kar3, hits give low values 0.977 | locus YPR163C, strain tif3, hits give low values 0.984 | locus YPR167C, strain met16, hits give low values 0.995 | strain wtn01, hits give low values 0.948
